Source: PubChem BioAssay

Experiment: probe aDKK1 binding to arrayed compounds – biochemical, biotinylated probe, 635/667 nm fluorescence, primary screen (AID 1099);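 further: score merges 667nm spot fluorescence with signal to noise across triplicate slides; reference of the scale not given here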
Conditions: small-molecule microarray, higher = more signal

| SMILES | composite z-score |
| --- | --- |
| CC(CO)N1C(=O)[C@@H]2C3C(=O)OCCC/C=C\[C@H]3OC23C=CCN(C(C)(C)C)C(=O)[C@@H]13 (stereo not given in full) | -0.349 |
| CN1C(=O)C2C=CC(C(O)c3ccccc3)N(N(c3ccccc3)c3ccccc3)C2C1=O (stereo not given) | 0.629 |
| C=CCOC(=O)[C@H]1[C@@H]2C(=O)O[C@@H](c3ccccc3)[C@@H](c3ccccc3)N2[C@@H](c2ccc(OCCOC(=O)[C@@H]3C[C@@H]4C(=O)N[C@@H](CCCCNC(C)=O)C(=O)N4[C@@H]3c3ccc(O)cc3)cc2)[C@]12C(=O)Nc1ccccc12 | -0.208 |
| C[C@H]1C2[C@H](Cc3ccccc3)NC(=O)[C@]23C(=O)N[C@H](Cc2ccccc2)C(=O)N2CCC[C@H]2C(=O)NC/C=C\C/C=C/C3[C@@H]2O[C@]12C (stereo not given in full) | -0.0646 |
| CC(C)C(O)C1C=CC2C(=O)NC(=O)C2N1Nc1ccc(Cl)cc1Cl (stereo not given) | 1.2 |
| COC(=O)C(CC#Cc1ccc2c(c1)[C@]1(C(=O)N2)[C@H](C(=O)Nc2nc3ccccc3s2)[C@H]2C(=O)O[C@H](c3ccccc3)[C@H](c3ccccc3)N2[C@@H]1c1ccc(O)cc1)C(=O)OC | 0.381 |
| CC(C)C(O)C1C=CC2C(=O)N(c3ccccc3)C(=O)C2N1Nc1ccc([N+](=O)[O-])cc1 (stereo not given) | 0.814 |
| CC(C)C[C@@H]1NC(=O)[C@@H]2C[C@H](C(=O)NCc3ccc(F)cc3)[C@H](c3cccc(OCCO)c3)N2C1=O | -0.23 |
| CCCC[C@H]1OB(O)C[C@H]2C1=C(COC)C[C@H]1C(=O)N(C)C(=O)[C@H]12 | -0.252 |
| COCCOC(=O)N1C(=O)[C@@]2(c3cc(C#Cc4ccc(OC)cc4)ccc31)[C@H](c1ccccc1OCCO)N1[C@H](c3ccccc3)[C@H](c3ccccc3)OC(=O)[C@H]1[C@@H]2C(=O)NC[C@H](O)c1ccccc1 | 0.201 |
| CCOC(=O)C[C@H]1[C@H](OC(=O)c2ccc(C(=O)c3ccccc3)cc2)[C@@H](NC(=O)c2ccccc2)c2cc(OCCCO)ccc2N1C(=O)c1ccc2ccccc2n1 | -0.349 |
| O=C(c1ccccc1)N1C(=O)[C@@]2(Cc3ccccc31)N=C(c1ccc(OCCCO)cc1)O[C@H]2c1ccccc1 | 1 |
| Cc1ccc(N2C(=O)c3ccccc3[C@@H](C(=O)NC3CC3)[C@@H]2c2ccc(CO)cc2)nc1 | -0.201 |
| [N-]=[N+]=Nc1ccccc1[C@@H]1OC(c2ccc(OCCCO)cc2)=N[C@]1(CCS(=O)(=O)c1ccccc1)C(N)=O | 0.708 |
| COC(=O)C(CC#Cc1ccc2c(c1)[C@]1(C(=O)N2)[C@H](C(=O)Nc2nc3ccccc3s2)[C@H]2C(=O)O[C@H](c3ccccc3)[C@H](c3ccccc3)N2[C@@H]1c1ccccc1OCCO)C(=O)OC | 0.473 |
| CCOC(=O)C[C@H]1[C@H](OC(=O)c2ccc(C(=O)c3ccccc3)cc2)[C@@H](NC(=O)CC(C)C)c2cc(OCCCO)ccc2N1C(=O)c1ccc2ccccc2n1 | -0.0449 |
| C=CC[C@]1(C(=O)NCc2ccccc2)N=C(c2ccc(OCCCO)cc2)O[C@H]1c1ccccc1N=[N+]=[N-] | -0.0281 |
| OCCCC1=CC(c2cccs2)N(Cc2cc3c(cc2Br)OCO3)CC1 (stereo not given) | -0.16 |

| SMILES | composite z-score |
| --- | --- |
| COc1ccc(C#Cc2ccc3c(c2)[C@]2(C(=O)N3)[C@H](C(=O)Nc3nc4ccccc4s3)[C@H]3C(=O)O[C@H](c4ccccc4)[C@H](c4ccccc4)N3[C@@H]2c2ccc(O)cc2)cc1 | 1.06 |
| NC(=O)[C@@H]1[C@H]2C(=O)O[C@H](c3ccccc3)[C@H](c3ccccc3)N2[C@H](c2ccc(O)cc2)[C@@]12C(=O)Nc1ccccc12 | -0.109 |
| CCCCC(CC)C(O)C1C=CC2C(=O)N(Cc3ccccc3)C(=O)C2N1n1cnnc1 (stereo not given) | 0.197 |
| O=C1O[C@H](c2ccccc2)[C@H](c2ccccc2)N2[C@H]1[C@@H](C(=O)N1CCCCCCC1)[C@]1(C(=O)Nc3ccc(C#CCCO)cc31)[C@H]2c1ccccc1OCCO | 3.11 |
| C=CCNC(=O)[C@H]1[C@@H]2C(=O)O[C@@H](c3ccccc3)[C@@H](c3ccccc3)N2[C@@H](c2ccccc2OCCO)[C@]12C(=O)Nc1ccc(C#CCCO)cc12 | -0.0856 |
| COc1ccc(C#Cc2ccc3c(c2)[C@]2(C(=O)N3)[C@H](c3ccccc3OCCO)N3[C@H](c4ccccc4)[C@H](c4ccccc4)OC(=O)[C@H]3[C@@H]2C(=O)Nc2nc3ccccc3s2)cc1 | -0.0008 |
| CN1C(=O)C2C=CC(C(O)C3CC=CCC3)N(N(c3ccccc3)c3ccccc3)C2C1=O (stereo not given) | 0.244 |
| O=C1O[C@@H](c2ccccc2)[C@@H](c2ccccc2)N2[C@@H](c3ccccc3OCCO)[C@]3(C(=O)Nc4ccccc43)[C@@H](C(=O)Nc3nc4ccccc4s3)[C@H]12 | 1.05 |
| O=C1NC(=O)C2C1C=CC(C(O)c1cc(C(F)(F)F)cc(C(F)(F)F)c1)N2Nc1ccccn1 (stereo not given) | -0.0616 |
| O=C(N1CCCCC1)[C@]1(Cc2ccccc2)N=C(c2ccc(OCCCO)cc2)O[C@@H]1c1ccccc1 | 0.887 |
| CC(C)c1ccc(NN2C(C(O)c3ccc(B(O)O)cc3)C=CC3C(=O)N(c4ccccc4)C(=O)C32)cc1 (stereo not given) | 0.942 |
| NC(=O)NCC#Cc1ccc2c(c1)[C@]1(C(=O)N2)[C@H](c2ccc(O)cc2)N2[C@H](c3ccccc3)[C@H](c3ccccc3)OC(=O)[C@H]2[C@@H]1C(=O)O | -0.173 |
| Cc1ccccc1C(O)C1C=CC2C(=O)N(c3ccccc3)C(=O)C2N1Nc1ccc(C(C)C)cc1 (stereo not given) | 0.456 |
| COc1ccc(CCNC(=O)[C@@H]2c3ccccc3C(=O)N(Cc3ccccc3Cl)[C@H]2c2ccc(CO)cc2)cc1 | 0.235 |
| O=C(NC1CC1)[C@@H]1c2ccccc2C(=O)N(Cc2ccccc2Cl)[C@H]1c1ccc(CO)cc1 | 0.893 |
| Cc1nc2cc(Br)ccc2c(=O)o1 | -0.0717 |
| CCN(CC)c1ccc(N2CC=CC34O[C@@H]5C=CCCOC(=O)C5[C@H]3C(=O)N(CCCCCCO)[C@@H]4C2=O)cc1 (stereo not given in full) | -0.0776 |
